Screen size: about 52,000 sequences; about 210 (0.4%) were called active.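 How the source made its calls: active means gene whose silencing raises cell survival under the drug, median off-target-corrected z-score across its silencing RNAs 2 or more; inactive means the rest.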 Only a selection was taken, and actives are over-represented in it overall.
Assay: Resistance to Poly (ADP-Ribose) Polymerase inhibitor: Gene Identification via Genome-wide siRNA Screen
Settings: mouse BRCA2 R2336H ES cells, olaparib, CellTiter-Glo viability; stronger effect = higher value
In short: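 Mouse BRCA2 R2336H ES cells were reverse-transfected with siRNA (20 nM final), treated at 48 h with 500 nM olaparib, and read by CellTiter-Glo after 72 h. Scores: MAD-based z per siRNA, median per gene, seed off-target correction.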

Sequence	z-score
GAAUCUAAAGAUGAACACCTT against 0610009B22Rik	-0.48 (inactive)
GGUGUCCUUUCAAGUUGAUTT against C530005A01Rik	-0.63 (inactive)
CCUCGUUCCUAUCAUUAACTT against Sdccag8	0.858 (inactive)
GCAGAUCUCUUACGUCAUCTT against Adam9	0.749 (inactive)
GCCCGCUCUCGGAUUUUGATT against Htr1b	2.87 (active)
GCCGACUGGUUAAAUACAUTT against Nme3	-0.45 (inactive)
GGUACCGGAAAGGAAGUGUTT against Grm1	-0.666 (inactive)
GGAAAGCUACUGUCAGAGUTT against Olfr473	0.453 (inactive)
GGAAAGUGGUUUUGUCCACTT against Ing5	1.74 (inactive)
GGCAAGAGAAUUCAGAUCUTT against Slc5a1	2.6 (inactive)
GCUCAUUCUUACCAAUCUCTT against 2210413P10Rik	-0.897 (inactive)
GGUGUCUGUCAUGACCAUGTT against Tie1	2.02 (inactive)
GGAACCAAUAAAUCUGUGCTT against Rfxank	0.27 (inactive)
GGAUGCUGUAACACUUUAUTT against Bcl6	-1.71 (inactive)
CGCCCAGUGCAAUUUUUUCTT against Gm592	-0.745 (inactive)
GCCAGAAACUAAUGAGAUCTT against 1110001E17Rik	1.17 (active)
GGAACAUAGUAGCAUGCCATT against Leprel2	-0.442 (inactive)
CCCUACCUUGAACGAGUACTT against Apoa1	0.773 (active)
GGAUGUCAGCUGGUGGUUATT against Tmprss6	-0.447 (inactive)
GGACUGUCAGUACUGUCAATT against E030025L21Rik	-0.201 (inactive)
GCAAGUUAUCCAGCACUCATT against Ylpm1	-1.57 (inactive)
GGCCUUCUCUGACUUUCUGTT against D430030K24Rik	3.28 (active)
GGUUAGGUUGAUGAAUAAGTT against Eif4ebp2	-0.495 (inactive)
CGUACAAGACCAACAGAAGTT against D8Ertd82e	2.36 (inactive)
GCCUGUUCCGCCAUUCAUGTT against Fliih	-1.13 (inactive)
GCUUGUGAUCGACUCUGCATT against Centb5	0.0161 (inactive)
CCGUGGGACCAGAGUUAAATT against Gm253	1.99 (inactive)

Sequence	z-score
GGACUUUUACCAGUUCUCCTT against Ece2	0.967 (inactive)
CGGCAGUGUUAAAACAUGATT against Fgfr2	0.114 (inactive)
GUCUCUCUUUUAACAUGCUTT against Ceacam13	2.49 (inactive)
GCGAUUUUACGGAUCCGGUTT against Olfr1420	-0.612 (inactive)
GGCCCAUUGAUCUGUGAUATT against Klk8	-0.338 (inactive)
GGAUGUGGCUGCUUUGAAGTT against Wbscr27	0.123 (inactive)
GCAUCGUUACAGGACUUUATT against Enpp1	-0.601 (inactive)
GACAUUUGUAUGCAGUCAUTT against V1ri9	0.237 (inactive)
CGUGCAUGCAAAUUAUGUATT against 4933417O08Rik	-0.372 (inactive)
GAAAUCAUCCUGCCCAAAGTT against Vax1	0.607 (inactive)
GGAUGUUAUAAGAUUGCGUTT against Rnf170	-0.646 (inactive)
GGAAAGUGUGUUCAUUAGUTT against Pla2g2d	-0.775 (inactive)
GGCAAAAAAAACUGCUAUATT against Gpr128	0.0555 (active)
CCAACUAUAACUCAGUCACTT against Ebf1	0.374 (inactive)
GCAUACAUAGCACUACAUATT against Olfr536	-0.0396 (inactive)
GCUGAACUAUAACUUGAAATT against Stat1	0.735 (inactive)
CGACUUCAUAAUUAUGCAATT against Als2	0.307 (inactive)
GGUCUUAGAAGAUUUUUCUTT against Adam21	2.43 (active)
GCUUAACCGUUUUUUCAAATT against Tgif	0.555 (inactive)
CCCACAGGGAUUUAUUUAUTT against Slc37a1	1.36 (active)
GGCUAGAGAAAUAGUGUUGTT against D6Ertd253e	-0.28 (inactive)
GGACCAGGUUCACUUCCCUTT against Ovol1	0.343 (inactive)
GGCAUUCAAAAGGUAAAAUTT against Grid2	2.35 (active)
GCUACGCUAUCCAAAUUCUTT against AF529169	-0.118 (inactive)
GCUCAACAGACUCUGUACUTT against Igsf4d	2.89 (inactive)
CCUAUCUUUACCACAUAGATT against 9030624J02Rik	-0.939 (inactive)
GGAAAGAAUAUGAGAAUGCTT against Reck	2.07 (inactive)

Sequence	z-score
GGGCUAAAGUAUAUCCAUUTT against Mapk1	1.14 (active)
UGAAGUCUAAUCAGAGCACTT against Olfr50	-2.01 (inactive)
GGCAGUAGUGUUAACGGUGTT against Chrnb2	2.38 (active)
GCAACAUUAGGAUUUAUAGTT against 1110032E23Rik	-0.366 (inactive)
GCAAGUCCUACAAUACAACTT against Tk1	-0.837 (inactive)
GCGGGCAAUGCCUUAAAAGTT against D16Ertd607e	0.194 (inactive)
GGUGGCACUCUUUCAGAUCTT against 6030446I19Rik	0.179 (inactive)
GGAAUGUAUCCAGGACUUCTT against Brd4	-1.95 (inactive)
GCAAUGCGACGUGCUCUAUTT against LOC330863	-0.895 (inactive)
GGGACACACGGUAUACAUCTT against Pfkl	0.358 (inactive)
UAGCCAUCGCUCUUUCUUATT against Olfr594	-0.973 (inactive)
CCUCGUUCAUACGACAGAATT against BC062951	-0.447 (inactive)
UUCUGUGCAUCCUGUCCUATT against Kcnk15	-0.484 (active)
GGUUACCUGAGGUCAGUAGTT against Ifi1	-2.31 (inactive)
GCUUACAUCCAAGCCGUCUTT against 4931440B09Rik	1.71 (inactive)
GGGAUGCUUUUGGCCCAAATT against 1110008J03Rik	-0.285 (inactive)
GGGAGCUCUAAAAAAAGUGTT against Olfr390	0.0742 (inactive)
GGAAAUACCCUGAUAGCCATT against 9430077C05Rik	-1.23 (inactive)
GGAACUGCUUACGAAAUACTT against Lama4	-0.374 (inactive)
GCUUAUGAUGAACAAGCCCTT against Aplra1	0.51 (inactive)
GGUUAUCACUCCUCAACAATT against Foxp1	-0.826 (inactive)
GGUCAAUUAUGAAGAGUUUTT against Calm3	1.59 (inactive)
GGAUGAUGAGAGAAACAAATT against Jak1	2.1 (active)
GGAGGUCCAGCUGUUCAUGTT against Kcnn4	2.89 (inactive)
GCUCUCAUUAGCAUUAUCGTT against Gria1	-0.366 (active)
GCUUGUGAAAAAUUAUGAGTT against Ipo7	-1 (inactive)
GACAGGAAGUUGAUGAAUUTT against Raet1a	-0.444 (inactive)

Sequence	z-score
GCAUGCGCGCUACACUCUATT against Adamts5	0.75 (active)
GGUAUGAGUGAAGAAAAGATT against Ifi205	-0.37 (inactive)
CCGAAAUAAGGCUAGCUCATT against Rfxdc1	1.33 (inactive)
GGAACAUGAAGCCUUUUACTT against Asb16	3.12 (active)
GGGCGACACAAGGUUUUUGTT against Kif3a	1.13 (active)
GCACGUGGGCUAUUCCUACTT against Gria1	2.78 (active)
GGUGUUCCUGUCUUUCAUGTT against Chordc1	-1.35 (inactive)
CCAUAUCCGUAGGUAUAUCTT against Htr2a	1.02 (inactive)
GGACAAGUUGUUGGACUACTT against Smarca3	1.04 (active)
GGAGAACGAAAGGAUGAAATT against Rpusd4	-1.09 (inactive)
CGGUAUCUCAACUUUUACATT against Stra8	0.301 (inactive)
GCAAGAAGUAAUCAACUUUTT against Rqcd1	2 (active)
GCGUAUCCCAGAUAUCCGATT against BC064033	0.0741 (inactive)
GGAAAUAAGACUCAGGUCATT against Gtf2a1	-1.44 (inactive)
GGAUUGUGCUGUGAAACAUTT against Pilrb	-1.98 (inactive)
GGACAUAAGUGACAGACAUTT against Chrnb2	-1.32 (active)
CCUUGUACCCAGUAAAGUCTT against 2310007B03Rik	-2.34 (inactive)
GGAUCGCUCAUGGAUAUUUTT against Fus	-0.22 (active)
CCCUAAGUUCUCGUUUCUGTT against Cherp	1.57 (inactive)
GGAAGAAAACAUGGAAGAATT against Usp47	3.28 (active)
CCCACUUAUAUAUGUAGUUTT against 2410187C16Rik	-0.391 (inactive)
GCUACUAUAUGCGUUUCUUTT against Fads2	1.88 (inactive)
CGUCUCUGCUGAGAACAUGTT against Kcnk15	2.15 (active)
GCUUUUGAUAUUCCACGUUTT against Pole2	-0.0546 (inactive)

Reference: PubChem BioAssay AID1347423 (Functional Genomics Laboratory (NCATS/FGL), 2020)
